This is a sample that favours compounds with a hit; in the whole collection about 0.36% have one here.
CCT chaperon mod – changes cytosolic chaperonin activity. purified chaperonin ATPase assay, HTRF ADP detection, 30 min. activity change, % (no concentration beside the values), hits read low. 360,000 compounds, 0.3% hits; in the data active = activity change below about -30%; note: % is set by controls: 0 for no effect and ±100 for the full control effect
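We incubate TRiC, 40 or 20 nM final, with library compounds at 76 uM and 10 uM ATP for 30 min at 37 °C. ADP formed is detected with Transcreener HTRF reagents after 30 min at room temperature.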
RGS4 inh – blocks human RGS4-accelerated GTP hydrolysis; Transcreener GDP fluorescence polarization, RGS4-accelerated GTP hydrolysis; AID 504845; P49798; Potency, µM (series often up to 114 µM), without a hit: at the highest dose activity change, negative = inhibition, hits mostly inhibitors; 390,000 compounds, 0.039% hits; note: potency is the fitted concentration of half-maximal effect; % is set by controls: 0 for no effect and ±100 for the full control effect; nearly all actives have a fitted effect of over 75% in size
Target sequence (P49798 whole entry, looked up): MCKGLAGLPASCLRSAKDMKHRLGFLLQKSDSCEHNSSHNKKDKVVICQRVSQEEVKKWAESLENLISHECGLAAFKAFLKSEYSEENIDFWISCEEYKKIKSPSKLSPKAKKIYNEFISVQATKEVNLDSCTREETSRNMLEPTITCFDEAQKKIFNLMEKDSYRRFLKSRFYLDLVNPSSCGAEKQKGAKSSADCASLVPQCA
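MLSMR compounds (23 nl, pin-transferred) preincubated 10 min at room temperature with a 500nM (2x) first reagent, then RGS4 at 900nM (2x) plus Transcreener GDP mix added; fluorescence polarization (620/688 nm) read before and after 90 min at 30 °C.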
PTHR1 ag – agonists of human PTHR1 parathyroid hormone receptor; HEK293 GP2 PTHR1 cells, GloSensor cAMP luminescence, 1 h; AID 743266; Potency, µM (highest dose often 115 µM), for inactives: at the top dose activation, actives largely listed as activators; 410,000 compounds, 0.075% hits; Q03431; note: potency is the fitted concentration of half-maximal effect; nearly all actives have a fitted effect of over 55% in size
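HEK-293-derived GP2 cells expressing PTHR1 and a GloSensor cAMP reporter, 3,000/well, plated overnight, given luciferin plus IBMX (each 0.5 mM as added) for 1 h at 37 °C, then compound for 1 h at 37 °C. Luminescence was read after 15 min at room temperature.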
MmCpn inh – M. maripaludis TRiC chaperonin inhibition. purified Mm-Cpn ATPase, ADP Transcreener TR-FRET. Potency, µM (titrated, usually from 76.9 µM), for the others: at the top dose activity, negative = inhibition, most hits filed as inhibitors. 330,000 compounds, 0.031% hits; note: potency is the fitted concentration of half-maximal effect; % is set by controls: 0 for no effect and ±100 for the full control effect; nearly all actives have a fitted effect of over 80% in size
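Measured: ADP formation by purified Mm-CPN. Conditions: 25 nM protein, 10 uM ATP, Tris pH 7.4 with Mg2+, K+ and DTT, 37°C for 30 min. Detection: Transcreener HTRF after 30 min at room temperature.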
ERG-DNA inh – inhibitors of human ERG Ets domain-DNA interaction; Potency, µM (highest dose often 76.9 µM), for inactives: at the top dose FP activity, negative = inhibition, actives largely listed as inhibitors; P11308; AID 624246; fluorescence polarization, His-ERG Ets domain / labelled DNA; 370,000 compounds, 0.028% hits; active = well fitted inhibition curve with a large enough effect in the polarisation, with a control signal flat; inconclusive = small, poorly fitted or top-dose-only effect, or effect the other way, or a change in a side signal; inactive = no such curve, though single readings can be large or run the other way; the % refers to the polarisation;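 note: polarization taken with two DNA probes labelled with fluorescein and Texas red; potency is the fitted concentration of half-maximal effect; % of control where 0% means no effect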
Target sequence (P11308 whole entry, looked up, the tested form may be a part): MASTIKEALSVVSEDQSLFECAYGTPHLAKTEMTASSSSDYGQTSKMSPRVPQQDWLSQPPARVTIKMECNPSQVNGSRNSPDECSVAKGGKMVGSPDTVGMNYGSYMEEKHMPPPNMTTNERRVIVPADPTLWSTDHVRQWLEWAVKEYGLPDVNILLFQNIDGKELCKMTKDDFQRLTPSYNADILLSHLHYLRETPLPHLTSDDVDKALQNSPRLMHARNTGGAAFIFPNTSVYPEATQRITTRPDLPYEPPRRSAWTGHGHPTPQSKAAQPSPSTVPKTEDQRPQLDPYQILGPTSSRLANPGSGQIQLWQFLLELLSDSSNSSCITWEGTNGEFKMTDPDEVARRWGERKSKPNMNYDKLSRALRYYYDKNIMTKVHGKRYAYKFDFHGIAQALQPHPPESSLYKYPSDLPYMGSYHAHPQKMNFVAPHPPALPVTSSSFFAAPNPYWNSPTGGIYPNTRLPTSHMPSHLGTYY
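His-tagged ERG Ets domain (1 uM in the protein solution; 300mM KCl, 50mM Tris-HCl, 1mM EDTA, 1mM DTT, pH 7.5) received compound, then a probe mix of 5 nM fluorescein-DNA and 100nM Texas-615-DNA. Fluorescence polarization was read for both dyes.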
* hit, by the source's call; i = inactive; u = inconclusive; x = no result given; ! = not confirmed by another sample; [ ] = another dose, or the depositor's remark. Unless noted, calls come from the whole dose curve; as a rule, active = well fitted curve in the direction sought with a large enough effect; inconclusive = small, poorly fitted or top-dose-only effect, or another doubt; inactive = no such curve, though single readings can be large; an effect the other way counts as inactive or inconclusive.

SMILES	CCT chaperon mod	RGS4 inh	PTHR1 ag	MmCpn inh	ERG-DNA inh
CCOc1cc(C)nc(N2CCCC(C(=O)NCc3ccccc3F)C2)n1 (configuration not stated)	-41*	-9%	i	0%	x
C=CCOc1ccc(C(c2c(C(=O)O)[nH]c3ccccc23)c2c(C(=O)O)[nH]c3ccccc23)cc1	1	-10%	i	1%	35µM*
CCCCCC(=O)Nc1cccc2ccccc12	-1	-19%	-15%	1%	12%
COC(=O)c1c(-c2ccc(OC)cc2)sc2cc(OC)c(OC)cc12	-2	6%	i	u	-12%
CC1(C)CC(=O)C2=C(C1)N1C(=C(C#N)C2c2ccc(Cl)cc2)N=C(N)c2ccccc21 (configuration not stated)	-36*	14%	-20%	-2%	-5%
COc1cc(C(=O)CC2(O)C(=O)N(Cc3ccccc3Cl)c3ccccc32)cc(OC)c1OC (configuration not stated)	x	-13%	-53%	x	2%
C[C@@H]1CN([C@@H](C)CO)C(=O)c2cc(NC(=O)C3CC3)ccc2O[C@@H]1CN(C)Cc1ccc(Cl)c(Cl)c1	-41*	-16%	i	0%	3%
COc1ccc([C@]23Cc4cc(C#N)ccc4[C@H](O2)c2c(cc(C)n(Cc4ccccc4)c2=O)O3)cc1	x	x	x	-4%[15.4 µM]	x
COc1ccc(N(CC(=O)NC2CCCCCC2)S(=O)(=O)c2c(C)nn(C)c2C)cc1	-2	13%	i	0%	1%
CN(C(=O)NC1CCCCC1)[C@H]1C[C@H]2c3[nH]c4ccccc4c3CCN2C(=O)[C@H]1CO	-57*	x	-8%	x	x
CC(=O)Nc1c(Cl)cc(Cl)c2c1Cc1cc(Cl)ccc1-2	-48*	20%	0%	x	-2%
CCCCNc1c(-c2cccc(-c3ccc(OC)cc3)c2)nc2ccc(C)cn12	-35*	-11%	-95%	-1%	2%
CCOc1ncccc1C(=O)Nc1nnc(C2CC2)s1	-30*	-21%	-9%	-7%	2%
N=C1SCC(=O)N1/N=C/c1ccccc1	0	u	i	4%	28µM*
CN(C)C1(CNC(=O)c2cccc(S(=O)(=O)NCc3ccccc3)c2)CCCCC1	1	25%	32µM*	2%	0%
Cc1cc(CNC(=O)[C@]2(C(F)(F)F)C[C@H](CCC3CCCCC3)CCCO2)nn1C	x	16%	x	x	x
CCn1c(CSc2nnc(-c3ccncc3)n2C)nc2cc(C(=O)O)ccc21	-2	u	-17%	-2%	25µM*
COc1ccc(C(=O)N=C2SC3CS(=O)(=O)CC3N2c2ccc(N(C)C)cc2)cc1OC (configuration not stated)	-60*	-30%	-15%	0%	3%
CC(C)CC(NC(=O)CC12CC3CC(CC(C3)C1)C2)C(=O)NC1=NCCS1 (configuration not stated)	-98*	u	-27%	0%	6%
CC1CCCCN1CCCNC(=O)c1nn(C)c2c1CS(=O)(=O)c1ccccc1-2 (configuration not stated)	-3	-9%[56.9 µM]	i	-2%	5%
Cc1ccc(N(C(=O)Cn2nnc(-c3ccc(F)cc3)n2)C(C(=O)NC(C)(C)C)c2ccncc2)cc1 (configuration not stated)	-1	6%	45µM*	1%	15%
COc1ccc2oc(=O)cc(CN3CCN(C(=O)c4ccccc4)CC3)c2c1	x	-9%	i	x	1%
CCCCN(CC)CCCNC(=O)c1c(C)oc2ncnc(N3CCOCC3)c12	x	10%	-20%	x	8%
CCOc1ccccc1NC=C1C(=O)OC2(CCCCC2)OC1=O	-38*	-3%	i	2%	x
COc1ccc(CNC(=O)CN2C(=O)COc3ccc(S(=O)(=O)Nc4ccccc4)cc32)cc1	x	21%	-5%	x	-2%
SMILES	CCT chaperon mod	RGS4 inh	PTHR1 ag	MmCpn inh	ERG-DNA inh
O=C(O)c1cccnc1Sc1ccccc1	-1	16%	-11%	5%	-1%
Cc1ccc(S(=O)(=O)N2CCN(Cc3ccccc3Cl)CC2)cc1	x	u	-25%	x	0%
Cc1cc2cc(CNC(=S)Nc3ccc(OC(F)(F)F)cc3)ccc2n1C	0	-29%	-28%	u	20µM*
NC(=O)CC[C@H](N)C(=O)O	x	-3%[56.9 µM]	x	x	x
COCCN(CCOC)C(=O)c1cc2sc3ccccc3c2s1	-31*	13%	-5%[57.5 µM]	-4%	x
C1CCC(NC(=NC2C3CC4CC(C3)CC2C4)N2CCOCC2)CC1 (configuration not stated)	x	0.34µM*	x	x	x
Cc1ccccc1CN1C(=O)c2ccccc2Sc2ccc(C(=O)NCc3ccccc3)cc21	x	12%	i	x	0%
Cc1ccc(NC(=O)Cn2c(=O)n(Cc3ccco3)c(=O)c3sc4ccccc4c32)cc1C	x	-43%	-23%	x	2%
CC(C)CN1C=C2C(=O)C(C)(OC(=O)C3CCCC3)C(=O)C=C2C=C1c1ccsc1 (configuration not stated)	-2	-14%	-7%	1%	-6%
CCCCOc1ccc(C(=O)Nc2ccc3c(c2)N(C(C)=O)CCC3)cc1	x	-2%	-35%	x	6%
COc1ccccc1C(=O)NC1=NC(c2ccc(Br)cc2)CC(=O)N1 (configuration not stated)	x	-13%	-88%	x	-2%
COC(=O)c1c(-c2ccc(OC)cc2)sc2ccc(N3CCOCC3)cc12	-1	-30%	i	50µM*	7%
CCn1c(CSc2ncn[nH]2)nc2cc(C(=O)O)ccc21	0	-26%	8%	5%	35µM*
CC(C)C[C@@H](N)C(=O)O	x	38µM*	x	x	x
O=C(Cn1ccc2ccccc2c1=O)NCCC(=O)NC1CCN(Cc2ccccc2)CC1	-31*	23%	i	-4%	0%
CCOC(=O)c1sc(=NC(=O)c2ccccc2Br)n(C)c1C	0	14%	-24%	1%	-6%
COCCCNC(=O)CSc1nc2ccccc2c(=O)n1CCCN1CCCCC1	-4	-4%	-18%	u	-14%
CCc1ccc(C(=O)Nc2cccc(-c3nc4cc(C(C)C)ccc4o3)c2)cc1	x	1%	-24%	x	5%
COc1cc(NC(=O)c2nn(-c3ccc(F)cc3)c(=O)n(C)c2=O)cc(OC)c1OC	x	-5%	-3%	x	11%
COc1cccc(COC(=O)c2ccc(S(=O)(=O)N3CCC(C)CC3)cc2)c1OC	-61*	-5%	-3%	1%	-2%
COc1ccccc1-c1sc2cc3c(cc2c1C#Cc1ccccn1)OCO3	0	-20%	i	32µM*	2%
NC(=O)C1CCN(c2nc(-c3ccc(C(F)(F)F)cc3)cs2)CC1	x	x	x	-21%	x
Cc1cccc(NC(=O)C2CCCN(S(=O)(=O)c3c(C)[nH]c(=O)[nH]c3=O)C2)c1C (configuration not stated)	x	16%	18%	x	7%
COc1ccc(-c2cnc3c(NC(C)=O)cc(-c4cccc(C(=O)N(C)C)c4)cn23)cc1OC	-33*	x	-38%	x	x
